Measurements as given in PubChem BioAssay (NCI).
About 83,000 compounds went through this panel and 20% of them were active in at least one assay; those are over-represented in the sample as a whole.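 Assay: single dose, 48 h. Readout: percent growth (0 = no net growth; negative = cell death). Active: <10.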 Unmarked numbers belong to inactive results. Calls of active or inactive are those of the source.

Tests used:
Assay in all cases: NCI-60 one-dose screen, 48 h (100 = growth as untreated, 0 = no growth, -100 = all killed)
Settings in all cases: 10 µM
[1] = test system: NCI-H23 lung
[2] = test system: NCI-H226 lung
[3] = test system: NCI-H322M lung
[4] = test system: HOP-62 NSCLC
[5] = test system: NCI-H460 lung
[6] = test system: HOP-92 NSCLC
[7] = test system: NCI-H522 lung
[8] = test system: A549/ATCC NSCLC
[9] = test system: 786-0 renal
[10] = test system: COLO 205 colon
[11] = test system: DU-145 prostate
[12] = test system: K-562 leukemia
[13] = test system: MALME-3M melanoma
[14] = test system: MDA-MB-231 breast
[15] = test system: RXF 393 renal
[16] = test system: SF-268 CNS
[17] = test system: SF-295 CNS
[18] = test system: SF-539 CNS
[19] = test system: UACC-257 melanoma
[20] = test system: M14 melanoma

SMILES | growth [1] | growth [2] | growth [3] | growth [4] | growth [5] | growth [6] | growth [7] | growth [8] | growth [9] | growth [10] | growth [11] | growth [12] | growth [13] | growth [14] | growth [15] | growth [16] | growth [17] | growth [18] | growth [19] | growth [20]
CC1(C)CNC(=O)N1 | 104% | 92.8% | 109% | 92.6% | 106% | 87% | 83.9% | 93.3% | 94.3% | 101% | 110% | 98.1% | 95.2% | 100% | 108% | 103% | 98.7% | 98.9% | 99.8% | 94.1%
C[n+]1c(/C=C/c2c[nH]c3ccccc23)ccc2ccccc21 | 71.5% | 62.3% | 69.8% | 75.4% | 34.5% | 37.9% | 53.4% | 46.6% | 82.9% | 45.8% | 60.9% | 23.3% | 68.6% | 68.8% | 84% | 72.6% | 47.5% | 87% | 76.8% | 75.2%
O=C(C=P(c1ccccc1)(c1ccccc1)c1ccccc1)c1ccc(Br)cc1 | 85.8% | 96.5% | 78.6% | 125% | 93% | 67.1% | 59.5% | 72.4% | 97.9% | 96% | 90.5% | 34.6% | 85.5% | 77.5% | 110% | 93.5% | 91.7% | 113% | 102% | 94.1%
C=C1C(=O)O[C@H]2[C@H]1CC/C(COC(=O)OCCCCCOC(=O)OC/C1=C/CC[C@@]3(C)O[C@H]3[C@H]3OC(=O)C(=C)[C@@H]3CC1)=C\CC[C@@]1(C)O[C@@H]21 | -37.5% (active) | -33% (active) | 50.9% | 9.65% (active) | -19.9% (active) | -49.6% (active) | -66.2% (active) | 44.3% | -63.8% (active) | -85% (active) | -4.53% (active) | 1.11% (active) | -30.1% (active) | -87% (active) | -69.8% (active) | 7.62% (active) | 45.4% | -33.1% (active) | -87% (active) | -45.5% (active)
O=c1c2cccc3c(Nc4ccc(Br)cn4)ccc(c32)c2nc3ccccc3n12 | 81.3% | 93.2% | 77.9% | 87.6% | 86.6% | 62.4% | 89.4% | 106% | 96.9% | 88.2% | 99.4% | 101% | 96.3% | 66.2% | 99.8% | 98.3% | 87.1% | 89.9% | 102% | 96.8%
COc1cc(-c2nc3ccc(C)cc3[nH]2)ccc1OCc1nnc(-c2ccc(CC(C)C)cc2)o1 | 93.2% | 86.9% | 97.2% | 90.6% | 90.8% | 79.4% | 97.4% | 93.5% | 90% | 103% | 101% | 46% | 98% | 88.9% | 71.3% | 105% | 96.3% | 91.7% | 96.8% | 104%
N=C(N)c1ccc(-c2ccc(-c3cccs3)s2)nc1 | 71.2% | 67.6% | -13.1% (active) | 66.5% | -22% (active) | -9.04% (active) | 72.8% | 2.67% (active) | 56.2% | -94% (active) | 64.4% | -14.9% (active) | 57.1% | 8.8% (active) | 30.8% | 70.1% | 7.11% (active) | 84.5% | 63.2% | 75%
COc1ccc(-c2nc(-c3ccccc3)c(-c3ccccc3)[nH]2)cc1OC1CCCC1 | 73.1% | 88.9% | 66% | 113% | 61.4% | 12.6% | 36.1% | 61.8% | 78.6% | 86.3% | 86.4% | 31.6% | 103% | 18.7% | 13.7% | 73.7% | 52.9% | 63.3% | 79.9% | 56.1%
CCCC(C)c1ccc(OCCCCCCN2CCNCC2)cc1 (stereo not given) | 61.6% | 89.3% | 58.3% | 66.6% | 6.72% (active) | 25.1% | 3.3% (active) | 39.7% | -21.1% (active) | -68.3% (active) | 38.4% | -34.1% (active) | 37% | -0.569% (active) | -13.3% (active) | 70.4% | -6.71% (active) | 56.1% | 79% | 57.5%
COC(=O)c1cnc2c(c1)Oc1ccccc1-c1ccnn1-2 | 95.8% | 83.9% | 105% | 92.5% | 104% | 86.9% | 80.3% | 86.3% | 90.6% | 101% | 109% | 90.7% | 101% | 94.8% | 107% | 98.7% | 105% | 97% | 101% | 98.8%
O=C1CC(c2cccc(-c3cccnc3)c2)=Nc2ccc(Br)cc2N1 | 44.4% | 27.8% | 67.2% | 19.7% | 24.3% | 23.5% | 22.5% | 38.1% | 1.54% (active) | 61.1% | 65.8% | 54.2% | 40.9% | 43.6% | 40.2% | 44.1% | 48.7% | 55.7% | 38.5% | 37.8%
O=C1NN(c2ccccc2)C(c2cccnc2)=N/C1=C\c1cccnc1 | 89.4% | 80.8% | 84.9% | 92% | 95.2% | 99% | 105% | 112% | 98.8% | 105% | 93.1% | 102% | 105% | 92.6% | 99.5% | 89.4% | 95.1% | 102% | 105% | 91.7%
C[C@@H]1C(=O)N(C[C@H](Cc2ccccc2)NC(=O)OCc2ccccc2)[C@]1(Cc1ccccc1)C(=O)OCc1ccccc1 | 34.3% | 48.5% | 72.4% | 70.9% | 34.9% | 51.2% | 28.9% | 20.8% | 58.3% | 7.23% (active) | 78.2% | 26.1% | 35.9% | 58.8% | 42.2% | 52.2% | 30% | 64.6% | 32.1% | 40.7%
COc1cccc(C(=O)N(c2ccc(F)c(F)c2)C(C(=O)NC(C)(C)C)c2cc3c(C)cc(C)cc3nc2Cl)c1 (stereo not given) | 66% | 65.7% | 84.7% | 86.6% | 64.1% | 47% | 61.6% | 52.8% | 76.6% | 70.2% | 75.5% | 55.8% | 95% | 47.4% | 72.3% | 64.7% | 54% | 79.4% | 79.6% | 64.9%
